# Measurements reported in the supplement of paper PMC10338343.
# ± gives the standard deviation. The full ranking holds about 8,200 sequences; the median of “pre-steady-state target cleavage rate” is about 0.024, and the highest 2% start at about 1.3. This excerpt belongs to a sample that is enriched for the highest values.
# Test system: MIWI (PIWIL1) piRISC loaded with L1MC piRNA (30 nt)
# Test: pre-steady-state target cleavage rate (min^-1); MIWI and MILI are mouse PIWI proteins and EfPiwi is from a freshwater sponge; tags in brackets are library labels; higher = faster piRNA-guided slicing of the target
# Details: guide: L1MC piRNA 5'p-UAACUAAAUACUAUGCAAGCUGUAGGUCCU
# In short: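 Sequencing of uncleaved targets, normalised to depth and to weakly complementary targets, was the readout of this Cleave-'n-Seq assay. A transcribed, DNA-blocked target RNA library (0.1 nM) was mixed with 1 nM active affinity-purified piRISC carrying one synthetic guide, with or without 500 nM GTSF1 partner protein, in HEPES–potassium acetate buffer at 33 °C for 0–8 or 0–960 min. Three trials were pooled, k3 was capped at 0.0001 min^-1, and a burst-and-steady-state fit gave the pre-steady-state cleavage rate.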
# [1] = auxiliary factor: 500 nM mouse GTSF1
# [2] = auxiliary factor: none (no GTSF1)
Sequence,pre-steady-state target cleavage rate [1],pre-steady-state target cleavage rate [2]
UCGACCUACUGCUUGCAUAGUAUUUAGUAA,0.797 ± 0.036,0.0434 ± 0.0074
UCCACCUACAGCUUGCAUAGUAAAUACAAA,0.155 ± 0.037,
UCCUGGAUCAGCUUGCUUAGUAUUUAGAAA,0.116 ± 0.021,0.00482 ± 0.0028
UCCUGGUACAGCUUGCAUAGUUAUUAGUUA,0.115 ± 0.018,0.018 ± 0.0051
UCGACCUAGAGCUUGGAUAGUAUUUAGUUA,1.25 ± 0.042,0.0475 ± 0.0077
UCCACCUACAGCUUGAAUAGUAUUUAGUUA,1.01 ± 0.035,0.0277 ± 0.0053
UCCUGGAACAGCUUGCACAGUAUUUAGUUA,1.01 ± 0.035,0.0853 ± 0.018
UCCACCUACAGCGUUGCAUAGUAUUUAGUUA,1.03 ± 0.13,0.0279 ± 0.005
UGGCCUACAGCUUGCAUAGUAUUUAGUUA,1.46 ± 0.076,0.0761 ± 0.014
UCCUCGAUCAGCUUGCAUAGUAUUUAGUUA,1.58 ± 0.056,0.0718 ± 0.013
UCGACCUUCAGCUUGCAAAGUAUUUAGUUA,1.33 ± 0.045,0.0401 ± 0.0087
UCCUCCUACAGCAUGGAUAGUAUUUAGUUA,1.38 ± 0.067,0.0219 ± 0.0037
UGCUCCUACAGCUUGCAUAGUAUUUAGUUA,1.33 ± 0.047,0.0726 ± 0.012
UCCACCUACAGCUUGCAUAGUAUUUUCUAA,0.361 ± 0.048,
UCCACCUUCAGCUUGGAUAGUAUUUAGUUA,1.15 ± 0.033,0.0456 ± 0.0083
UGAACCUACAGCUUGCAUAGUAUUUAGUUA,1.63 ± 0.068,0.0751 ± 0.015
